Measurements reported in PubChem BioAssay (NCI).
Compounds without any hit were thinned out: in the full panel of roughly 83,000, 20% have a hit.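 Treatment: one concentration, 48 hours, 96-well format. Scoring: percent growth, with anything below 10 considered active.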 Activity calls are given as the source filed them.

tested on: M14 melanoma; assay: NCI-60 one-dose screen, 48 h (100 = growth as untreated, 0 = no growth, -100 = all killed); conditions: 10 µM unless noted
Experimental: Growth inhibition of the M14 human tumor cell line is measured as a screen for anti-cancer activity. Cells are grown in 96 well plates and exposed to the test compound for 48 hours. Compounds are tested at a single concentration, which is 10^-5 M for most compounds. The reported endpoint is percent growth (GI% or GIPRCNT), where numbers from 0 - 100% represent growth inhibition, and numbers from -100% - 0 represent cell death. For example, a value of 40 represents 60% growth inhibition. A value of 0 means no net growth occurred over the course of the experiment. A value of -40 indicates 40% of cells at the beginning of the experiment died by the end of the experiment. A value of -100 means all cells are dead at the end of the experiment.
NCI-60 Human Tumor Cell Lines Screen was performed using the standard one-dose NCI protocol, which is described in more detail at https://dtp.cancer.gov/discovery_development/nci-60/default.htm.
Compounds with GIPRCNT values below 10 were considered active. Activity score was based on GIPRCNT using the following formula: […]
Score is 0 for GIPRCNT values of 100 or above, 50 for GIPRCNT values of 0, and 100 for GIPRCNT values of -100.

| SMILES | growth |
| --- | --- |
| COc1cc2c(cc1-c1c(C)noc1C)ncc1nc(C3CCCCC3)n([C@H](C)COC(F)F)c12 | 39.9% (inactive) |
| Cn1cccc1-c1nc2c3c(ccc2[nH]1)C(=O)c1ccccc1C3=O | 99.7% (inactive) |
| COc1cc(-c2nc3cc(Cl)c(Cl)cc3[nH]2)ccc1OCC(=O)N=Nc1c(O)[nH]c2ccccc12 | -76.1% (active) |
| Nc1nc2ncc(CCNc3ccc(C(=O)O)cc3)nc2c(=O)[nH]1 | 107% (inactive) |
| Clc1ccc2nc3nc4ccc[nH]c4cc3c2c1 | 106% (inactive) |
| O=c1cc(/C(=C2/C=CC=N2)c2ccc[nH]2)c2cc(Cl)ccc2o1 | 35.5% (inactive) |
| Cc1nc(Nc2ccc(F)c(Cl)c2)sc1C(=O)O | 19.2% (inactive) |
| CC1SC(c2ccc(N(C)C)cc2)N(NC(=O)C(O)(c2ccccc2)c2ccccc2)C1=O (stereo not given) | 96% (inactive) |
| Fc1ccc2[nH]cc(SSc3c[nH]c4ccc(F)cc34)c2c1 | 53.2% (inactive) |
| O=C1CSC(=S)N1CCc1ccc(O)cc1 | 87.9% (inactive) |
| CCn1c(O)c(/C=N/NC(=O)C(C)c2ccc(CC(C)C)cc2)sc1=S (stereo not given) | 6.26% (active) |
| CC(=O)O[C@H]1C(=O)[C@@]2(C)[C@H]([C@H](OC(=O)c3ccccc3)[C@]3(O)C[C@H](OC(=O)[C@H](OC(=O)CCC(=O)OC4CCC(S/N=C(N)/N=C(\N)N(C)C)CC4)[C@@H](NC(=O)c4ccccc4)c4ccccc4)C(C)=C1C3(C)C)[C@]1(OC(C)=O)CO[C@@H]1C[C@@H]2O (stereo not given in full) | 30.1% (inactive) |
| Nc1ccc(-c2cc3c(NCc4ccccc4)ncnc3s2)cc1 | 103% (inactive) |
| Cn1c(NCCc2ccc(O)c(O)c2)nc2c1c(=O)n(Cc1ccc(Cl)c(Cl)c1)c(=O)n2C | 85.6% (inactive) |
| CCOc1ccc(-n2nc(C(=O)Nc3ccccc3)nc2-c2cc(OC)c(OC)c(OC)c2)cc1 | 38% (inactive) |
| COc1ccc(-c2cc(Nc3ccnc(N4CCOCC4)n3)on2)cc1 | 26.9% (inactive) |
| O=C1Nc2c(ccc(Cl)c2Cl)/C1=C\c1ccc(C(F)(F)F)cc1 | 98% (inactive) |
| OCCN1CCN(c2nc(Nc3ccc(-c4nc5ccccc5[nH]4)cc3)c3cn[nH]c3n2)CC1 | -78.3% (active) |
| COc1ccc2cc(-c3nn(-c4ccc(C(=O)O)cc4)cc3CO)ccc2c1 | 98.7% (inactive) |
| O=C(COc1cccc(/C=C2\COc3ccccc3C2=O)c1)Nc1nccs1 | -78.2% (active) |

| SMILES | growth |
| --- | --- |
| CSc1nc(NCCN2CCOCC2)c(C#N)c(-c2cccc([N+](=O)[O-])c2)n1 | 101% (inactive) |
| Nc1n[nH]c2ccc([C@@H]3Nc4cc5c(cc4[C@H]4C6CCC(C6)[C@@H]34)C(=O)NC5)cc12 (stereo not given in full) | 7.72% (active) |
| O=C(CCl)Oc1ccc(-c2ccccc2)c(Br)c1 | 103% (inactive) |
| C#Cc1cccc(NC(=O)c2ccccc2NC(=O)C=C)c1 | 103% [8.25 µM] (inactive) |
| O=C1/C(=C/N2N=C(c3ccc4ccccc4c3)CC2c2ccccc2O)SC(=S)N1c1cccnc1 (stereo not given) | 7.17% (active) |
| O=C(O)c1c(=O)cccc2ssc12 | 3.29% (active) |
| CCOc1cc2ncc(C#N)c(Nc3ccc(OCc4cccc(F)c4)c(Cl)c3)c2cc1NC(=O)CC1CCSS1 (stereo not given) | -68.5% (active) |
| CC(C)(CCCN=C(N)Nc1ccc(Cl)cc1)c1ccc(F)cc1 | 51.5% (inactive) |
| Cc1nn(-c2ccc(F)cc2)c2ncnc(Nc3ccc(NC(=O)Nc4ccc(Cl)c(C(F)(F)F)c4)cc3)c12 | 38.1% (inactive) |
| COC(=O)[C@@H]1CCCN1C(=O)[C@@H]1CCCN1C(=O)[C@H](Cc1ccccc1)NC(=S)Nc1cc(C(F)(F)F)cc(C(F)(F)F)c1 | 89.3% (inactive) |
| CCOC(=O)c1c(CN2CCN(C)CC2)nc2ccc(Cl)cc2c1-c1ccccc1 | -24.5% (active) |
| Nc1ccc(-c2cc3c(Nc4ccc(Oc5cccc(C(F)(F)F)c5)c(Cl)c4)ncnc3s2)cc1 | 86.6% (inactive) |
| O=C(Nc1ccccc1Cl)c1ccc(NC2=C(Cl)C(=O)N(C3CCCCC3)C2=O)cc1 | 92.6% [30 µM] (inactive) |
| COc1cc2c(cc1-c1c(C)noc1C)ncc1nc(C3CCOCC3)n([C@H](C)COC(F)F)c12 | 46.2% (inactive) |
| Cc1c(/C=C/[N+](=O)[O-])ccc2c1[nH]c1ccccc12 | 37.7% (inactive) |
| O=C1Nc2ccc(Br)cc2C12Oc1ccccc1C1CC(c3ccc(F)cc3)=NN12 (stereo not given) | 103% (inactive) |
| COc1ccc(N=Nc2nccs2)c(O)c1 | 59.6% (inactive) |
| CCCCC(=O)OCC1OC(n2cnc3c(=S)nc[nH]c32)C(OC(=O)CCCC)C1OC(=O)CCCC (stereo not given) | 10.4% (inactive) |
| COc1ccc(-n2nc(C)c3c(Nc4ccc(NC(=O)Nc5c(Cl)cccc5Cl)cc4)ncnc32)cc1 | 82.2% (inactive) |
| NC(=NCCCOc1ccc(Cl)cc1)Nc1ccc(Cl)cc1 | -35.7% (active) |
